Target: RGS9
Test: pooled miR-30 sensor sort-seq; sequence = guide strand
Details: shRNA
Further: reference of the scale not given here.

Row | Sequence | sensor-assay potency score (higher = more potent)
1 | TTGAGAATGAGATTCTTGGGGT | 0.816
2 | TTTTTGACAGCAACGACTGTTT | -0.217
3 | TTCTTTTTGATATTTCGCTTGG | -0.579
4 | TTGCCATCTATGTTGATCCAGC | -0.689
5 | TATCTGTCTGCTTTGTTCCTCT | -0.0404
6 | TGACTTTGGACTGATCTCCATA | -0.742
7 | TTCCTTTTCATATTCTTCCAAA | -0.756
8 | TTGTTTCTTGACTTCATTCGGA | 0.389
9 | TTGCAGAACATCACTTCCTGTC | 0.603

Target: RHBDL3
Test: as above
Details: shRNA

Row | Sequence | sensor-assay potency score (higher = more potent)
10 | TAGCTGTCATAGTACCACTTGC | -0.706
11 | TGATCAAACAGGACTTTCCAGT | -0.423
12 | TGAACTGGCACTTCATGCCTGA | 0.0699
13 | TAATGTAGCCTGTGTTCCCAGG | -0.768
14 | TGTCATAGTACCACTTGCGGTC | -0.531
15 | AAACTGATCAAACAGGACTTTC | -1.76
16 | TTAGGCTGACAAAATCCTGGTA | 0.00913
17 | TAGGCTGACAAAATCCTGGTAG | 0.858
18 | AAATCCACCACAGTGACTGGTC | 0.238
19 | ATCCGCAGCAGCTTGAACTGGC | -0.0826
20 | TTGCCTGTGCTAATGTAGCCTG | -0.542
21 | TTGAACTGGCACTTCATGCCTG | 0.341

Target: RHOF
Test: as above
Details: shRNA

Row | Sequence | sensor-assay potency score (higher = more potent)
22 | TTCCTCAGGTCTGTCTTGCAGC | -0.598
23 | AAACTTGGCGGAACATTCCAGG | -0.805
24 | ATGAGCAGCGAGGTCTTGCCGC | -1.07
25 | TTGATGAGGACGTTGTCGTAGC | 0.173
26 | TAGCAGATGAGCACGAGGTGGG | 0.0207
27 | TAGAGAGCAGCTCGGATCTGTT | -0.736
28 | TTGCTGCCAACGGTCACGCTGG | -0.873
29 | TAGGTGATGGGCTCCAGCTGGG | -0.461
30 | TACTTCTCGAACACCGATGGGG | 0.0393
31 | TAGTCTTCTTGCCCGGCCGTGT | -1.09
32 | TTCAGCTCCTTCCTGCCCGGAC | -0.816
33 | TCCAGGTAGAGAGCAGCTCGGA | -1.54

Target: RHOH
Test: as above
Details: shRNA

Row | Sequence | sensor-assay potency score (higher = more potent)
34 | TTGACGGCAGTTCGGACGGCGC | -1.65
35 | TCCGGGAAGGTCTCGGAGGTGA | -1.75
36 | TTCACTTGTAGAGTGTAGTTAG | 0.0342
37 | TTCTCGTACACTGTGGGCTTGT | -0.506
38 | AAGCGCACCAACAGAGAGGTTT | -0.535
39 | TGTGTTCTCGTACACTGTGGGC | -1.21
40 | TAGGCCTCCGGGAAGGTCTCGG | -0.658

Source: the OligoGym collection
